Measurements from the supplement of paper PMC6897291.

Tested on: U-2932
Assay: growth inhibition by drug alone (1 - RLU/untreated control) (fraction); higher = stronger inhibition
Conditions: 177Lu-lilotomab satetraxetan 0 ug/ml
Procedure: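 U-2932 ABC-DLBCL cells were pretreated or not for 18 h with 1 ug/ml 177Lu-lilotomab satetraxetan (600 MBq/mg), washed and seeded (3000 cells/well) on 384-well plates pre-printed with the Selleck Cambridge Cancer Compound library. Viability was read by RealTime-Glo luminescence on days 3-6 after seeding. Effect = 1 - RLU/mean RLU of the 48 untreated no-drug control wells per plate; Bliss score = (M-E)/(1-Fa), with E the expected Bliss-additive effect.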

Row | Structure (SMILES) | growth inhibition by drug alone (10 nM, time (day): 3) | growth inhibition by drug alone (10 nM, time (day): 4) | growth inhibition by drug alone (10 nM, time (day): 5) | growth inhibition by drug alone (10 nM, time (day): 6) | growth inhibition by drug alone (1000 nM, time (day): 3) | growth inhibition by drug alone (1000 nM, time (day): 4) | growth inhibition by drug alone (1000 nM, time (day): 5) | growth inhibition by drug alone (1000 nM, time (day): 6)
1 | N[C@@H](Cc1ccc(N(CCCl)CCCl)cc1)C(=O)O [Melphalan] | 0.0288 | 0.0447 | -0.0175 | -0.0774 | -0.0212 | 0.00786 | -0.0265 | -0.169
2 | Cn1cc(C2=C(c3cn(C4CCN(Cc5ccccn5)CC4)c4ccccc34)C(=O)NC2=O)c2ccccc21 | -0.0338 | -0.0583 | -0.0539 | 0.0229 | -0.144 | -0.131 | -0.13 | -0.0775
3 | O=C(O)c1nn(Cc2ccc(Cl)cc2Cl)c2ccccc12 [Lonidamine] | 0.129 | 0.0861 | 0.00199 | -0.13 | 0.0943 | 0.0942 | -0.0767 | -0.0595
4 | C[C@]12CCC(=O)C(O)=C1CC[C@@H]1[C@@H]2CC[C@]2(C)C(=O)CC[C@@H]12 [Formestane] | -0.0202 | -0.0416 | -0.00849 | 0.0511 | -0.0617 | -0.0526 | -0.0433 | 0.0231
5 | Cc1ccccc1-n1c(Cn2cnc3c(N)ncnc32)nc2cccc(C)c2c1=O | 0.0494 | 0.000763 | 0.0122 | 0.0686 | 0.047 | 0.0488 | 0.0186 | 0.102
